From PubChem BioAssay AID1159580 (chemical genetic matrix, 2015)
Several values for one entry are separate records, joined by “and”; a condition that tells them apart may be missing. Equal entries are not always repeated. Out of some 5,500 compounds screened, about 2,000 (36%) were called active. Another 18% or so got no clear call; they are omitted. Cut-off read from the data, not from the text of the source: active = normalized growth mostly below about 0.91 (no sharp cut-off); inconclusive = no clear call, values can overlap the other calls; inactive = mostly above about 0.92. Some of the results follow.

Test: chemical genetic growth profiling, strain panel (AID 1159580);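 note: tested at 20 µM; growth read once vehicle control cultures reached saturation at 30 °C; 1 = growth at the plate median or of vehicle wells; lower values mean less growth of the strain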
Details: S. cerevisiae deletion strains, growth OD

Measured: normalized growth

COc1ccccc1OCC(O)CO (stereo not drawn)
inactive: locus YAL021C, strain ccr4, hits give low values 1.02 | locus YAL026C, strain drs2, hits give low values 1.02 | locus YAL030W, strain snc1, hits give low values 1.02 | locus YBL061C, strain skt5, hits give low values 1.02 | locus YBR009C, strain hhf1, hits give low values 1.02 | locus YBR021W, strain FUR4, hits give low values 1.02 | locus YBR023C, strain chs3, hits give low values 1.02 | locus YBR171W, strain sec66, hits give low values 1.04 | locus YBR229C, strain ROT2, hits give low values 1 | locus YBR231C, strain swc5, hits give low values 1.02 | locus YBR279W, strain paf1, hits give low values 1.03 | locus YCL011C, strain gbp2, hits give low values 1.02 | locus YCL016C, strain dcc1, hits give low values 1.02 | locus YCL029C, strain bik1, hits give low values 0.972 | locus YCL061C, strain MRC1, hits give low values 1.03 | locus YCL069W, strain vba3, hits give low values 1.01 | locus YCR088W, strain abp1, hits give low values 1.02 | locus YDL005C, strain med2, hits give low values 1.04 | locus YDL035C, strain GPR1, hits give low values 1.02 | locus YDL040C, strain nat1, hits give low values 1.02 | locus YDL074C, strain BRE1, hits give low values 1 | locus YDL101C, strain DUN1, hits give low values 1.01 | locus YDL134C, strain PPH21, hits give low values 0.997 | locus YDL185W, strain tfp1, hits give low values 1 | locus YDL192W, strain arf1, hits give low values 1 | locus YDR001C, strain nth1, hits give low values 1.02 | locus YDR069C, strain doa4, hits give low values 1.02 | locus YDR101C, strain arx1, hits give low values 0.972 | locus YDR137W, strain rgp1, hits give low values 1.03 | locus YDR159W, strain sac3, hits give low values 1.02 | locus YDR162C, strain NBP2, hits give low values 1.01 | locus YDR195W, strain ref2 1.02 | locus YDR297W, strain sur2, hits give low values 1.02 | locus YDR318W, strain mcm21, hits give low values 1.02 | locus YDR334W, strain swr1, hits give low values 1.03 | locus YDR335W, strain msn5, hits give low values 1.03 | locus YDR388W, hits give low values 0.99 | locus YDR392W, strain spt3, hits give low values 0.987 | locus YDR502C, strain sam2, hits give low values 1.02 | locus YEL003W, strain gim4, hits give low values 1.01 | locus YEL037C, strain rad23, hits give low values 1.02 | locus YEL061C, strain CIN8 (second series), hits give low values 1.02 | locus YEL061C, strain CIN8, hits give low values 1.03 | locus YER015W, strain faa2, hits give low values 1.02 | locus YER016W, strain bim1, hits give low values 1.04 | locus YER110C, hits give low values 0.988 | locus YER111C, strain swi4, hits give low values 1.02 | locus YER155C, strain BEM2 (second series), hits give low values 1.02 | locus YER155C, strain BEM2, hits give low values 1.01 | locus YER167W, strain BCK2, hits give low values 1 | locus YFR010W, strain ubp6, hits give low values 1.02 | locus YGL078C, strain dbp3, hits give low values 1.02 | locus YGL086W, strain mad1, hits give low values 1 | locus YGL167C, strain pmr1, hits give low values 1.02 | locus YGL173C, strain kem1, hits give low values 1.02 | locus YGL227W, strain vid30, hits give low values 1.03 | locus YGL240W, strain doc1, hits give low values 1.03 | locus YGL248W, strain PDE1, hits give low values 1.01 | locus YGL253W, strain hxk2, hits give low values 1.01 | locus YGR078C, strain PAC10, hits give low values 1.01 | locus YGR135W, strain pre9, hits give low values 1.04 | locus YGR252W, strain gcn5, hits give low values 1.22 | locus YHR013C, strain ard1, hits give low values 1.04 | locus YHR027C, strain rpn1, hits give low values 1.01 | locus YHR030C, strain SLT2, hits give low values 1 and 0.993 | locus YHR079C, strain IRE1 (second series), hits give low values 0.988 | locus YHR079C, strain IRE1, hits give low values 0.965 | locus YHR094C, strain hxt1, hits give low values 0.978 | locus YHR129C, strain ARP1, hits give low values 0.964 | locus YHR142W, strain chs7, hits give low values 1.03 | locus YHR200W, strain rpn10, hits give low values 1.01 | locus YIL066C, strain RNR3, hits give low values 1 | locus YIL073C, strain SPO22, hits give low values 1.05 | locus YIL125W, strain kgd1, hits give low values 1.01 | locus YIR030C, strain dcg1, hits give low values 0.99 | locus YJL092W, strain hpr5, hits give low values 1.03 | locus YJL095W, strain BCK1 (second series), hits give low values 1.02 | locus YJL095W, strain BCK1, hits give low values 1.03 and 0.964 | locus YJL115W, strain asf1, hits give low values 1.02 | locus YJL129C, strain trk1, hits give low values 1.04 | locus YJL134W, strain LCB3, hits give low values 1 | locus YJL154C, strain vps35, hits give low values 1.01 | locus YJL164C, strain tpk1, hits give low values 1.02 | locus YJL166W, strain qcr8, hits give low values 1.03 | locus YJL168C, strain set2, hits give low values 0.986 | locus YJL187C, strain SWE1 (second series), hits give low values 1.01 | locus YJL187C, strain SWE1, hits give low values 1.05 | locus YJR043C, strain POL32, hits give low values 1.01 | locus YJR066W, strain TOR1, hits give low values 0.924 | locus YKL009W, strain mrt4, hits give low values 1.01 | locus YKL068W, hits give low values 1.01 | locus YKL085W, strain MDH1 (second series), hits give low values 0.999 | locus YKL085W, strain MDH1, hits give low values 0.999 | locus YKL160W, strain elf1, hits give low values 1.02 | locus YKR001C, strain vps1, hits give low values 0.998 | locus YKR026C, strain gcn3, hits give low values 1.02 | locus YKR091W, strain srl3, hits give low values 1.02 | locus YLL001W, strain dnm1, hits give low values 1.02 | locus YLL026W, hits give low values 1.02 | locus YLL041C, strain sdh2, hits give low values 1.01 | locus YLR027C, strain aat2, hits give low values 1.01 | locus YLR039C, strain RIC1, hits give low values 1.02 | locus YLR058C, strain SHM2, hits give low values 1.01 | locus YLR102C, strain apc9, hits give low values 0.982 | locus YLR113W, strain HOG1, hits give low values 0.999 | locus YLR221C, strain rsa3, hits give low values 1.01 | locus YLR258W, strain gsy2, hits give low values 1.01 | locus YLR262C, strain YPT6 (second series), hits give low values 1.02 | locus YLR262C, strain YPT6, hits give low values 1.04 | locus YLR268W, strain sec22, hits give low values 1.01 | locus YLR320W, strain mms22, hits give low values 1.03 | locus YLR330W, strain CHS5, hits give low values 1.02 | locus YLR342W, strain FKS1 (second series), hits give low values 1.01 | locus YLR342W, strain FKS1, hits give low values 1.02 | locus YLR357W, strain rsc2, hits give low values 1.03 | locus YLR370C, strain arc18, hits give low values 1.02 | locus YLR371W, strain rom2, hits give low values 0.965 | locus YLR384C, strain iki3, hits give low values 1.02 | locus YLR418C, strain cdc73, hits give low values 1.06 | locus YML016C, strain PPZ1, hits give low values 1 | locus YML032C, strain rad52, hits give low values 1.01 | locus YML120C, strain ndi1, hits give low values 1.02 | locus YML124C, strain tub3, hits give low values 0.996 | locus YMR058W, strain fet3, hits give low values 1.02 | locus YMR078C, strain ctf18, hits give low values 0.99 | locus YMR125W, strain sto1, hits give low values 1.06 | locus YMR129W, hits give low values 1.02 | locus YMR205C, strain PFK2, hits give low values 1.02 | locus YMR223W, strain ubp8, hits give low values 1.03 | locus YMR231W, strain pep5, hits give low values 1.02 | locus YMR307W, strain GAS1, hits give low values 1.05 | locus YNL067W, strain RPL9B, hits give low values 1.02 | locus YNL071W, strain lat1, hits give low values 1.02 | locus YNL153C, strain GIM3, hits give low values 1.01 | locus YNL183C, strain NPR1, hits give low values 0.956 | locus YNL209W, strain ssb2, hits give low values 1.02 | locus YNL233W, strain BNI4, hits give low values 1.01 | locus YNL248C, strain rpa49, hits give low values 1.04 | locus YNL250W, strain rad50, hits give low values 1.02 | locus YNL271C, strain bni1, hits give low values 1.01 | locus YNL298W, strain CLA4, hits give low values 1.01 | locus YNL307C, strain MCK1, hits give low values 0.99 | locus YNL322C, strain KRE1 (second series), hits give low values 1.04 | locus YNL322C, strain KRE1, hits give low values 1.01 | locus YNR049C, strain mso1, hits give low values 1.02 | locus YNR052C, strain pop2, hits give low values 0.998 | locus YOL012C, strain htz1 0.827 | locus YOL147C, strain pex11, hits give low values 0.995 | locus YOR001W, strain rrp6, hits give low values 0.995 | locus YOR061W, strain CKA2, hits give low values 1.01 | locus YOR069W, strain VPS5, hits give low values 1.01 | locus YOR070C, strain gyp1, hits give low values 1.02 | locus YOR080W, strain dia2, hits give low values 1.04 | locus YOR083W, strain WHI5, hits give low values 1.02 | locus YOR106W, strain vam3, hits give low values 1.02 | locus YOR136W, strain idh2, hits give low values 0.994 | locus YOR144C, strain elg1, hits give low values 0.993 | locus YOR184W, strain ser1, hits give low values 1 | locus YOR231W, strain MKK1, hits give low values 0.991 | locus YOR265W, strain rbl2, hits give low values 1.02 | locus YOR270C, strain vph1, hits give low values 1.05 | locus YOR290C, strain snf2, hits give low values 0.99 | locus YOR316C, strain cot1, hits give low values 0.986 | locus YPL051W, strain arl3, hits give low values 1.01 | locus YPL078C, strain atp4, hits give low values 1.02 | locus YPL106C, strain sse1, hits give low values 1.01 | locus YPL240C, strain hsp82, hits give low values 1.02 | locus YPL256C, strain CLN2, hits give low values 0.977 | locus YPR119W, strain clb2, hits give low values 0.992 | locus YPR141C, strain kar3, hits give low values 0.996 | locus YPR163C, strain tif3, hits give low values 1.01 | locus YPR167C, strain met16, hits give low values 0.999 | strain wtn01, hits give low values 1.05
